# Records with an inconclusive call do not appear. Where a call stands in place of a potency, no number is given. Activity calls are given as the source filed them. Unless noted, calls follow the shape of the full dose curve.
# Experiments:
# [1] = qHTS for Inhibitors of the Functional Ribonucleoprotein Complex (vRNP) of Lassa (LASV) Arenavirus: LASV Primary Screen - GLuc reporter signal (AID 1347082; calls by dose curve; tested in HEK293 reporter line; also: nearly all actives have a fitted effect of over 60% in size; also: potency is read from the fitted curve at half-maximal effect)
# [2] = qHTS for Inhibitors of the Functional Ribonucleoprotein Complex (vRNP) of Lassa (LASV) Arenavirus: Viability assay - alamar blue signal for LASV Primary Screen (AID 1347083; calls by dose curve; tested in HEK293 reporter line; also: nearly all actives have a fitted effect of over 80% in size; also: potency is read from the fitted curve at half-maximal effect)
# [3] = qHTS for Inhibitors of the Functional Ribonucleoprotein Complex (vRNP) of Lymphocytic Choriomeningitis Arenaviruses (LCMV): Viability assay - alamar blue signal for LCMV Primary Screen (AID 1347085; calls by dose curve; tested in HEK293 reporter line; also: nearly all actives have a fitted effect of over 80% in size; also: potency is read from the fitted curve at half-maximal effect)
# [4] = molecular target: Nucleoprotein (Lymphocytic choriomeningitis virus (strain Armstrong)) (UniProt P09992); experiment: qHTS for Inhibitors of the Functional Ribonucleoprotein Complex (vRNP) of Lymphocytic Choriomeningitis Arenaviruses (LCMV): LCMV Primary Screen - GLuc reporter signal (AID 1347086); also: nearly all actives have a fitted effect of over 70% in size; also: potency is read from the fitted curve at half-maximal effect
# [5] = Cytotoxicity counterscreen for inhibitors of SARS-CoV-2 cell entry (AID 1645845); also: nearly all actives have a fitted effect of over 50% in size
# Summary of the method: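 ATP-content luminescence (ATPLite 1step, 15 min RT) read after 48 h compound exposure of Expi293F cells stably expressing human ACE2; normalized to cells-only wells and media-only wells.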
# [6] = Primary qHTS to identify inhibitors of SARS-CoV-2 cell entry (AID 1645846); details: activity change, negative = inhibition: at 57.1 µM (top of the series) unless noted; also: nearly all actives have a fitted effect of over 45% in size
# Summary of the method: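 Entry measured by luciferase signal 48 h after adding SARS-CoV-2-S pseudotyped MLV particles to HEK293-ACE2 cells preincubated 1 h with compounds. Normalisation: bald particles and spike particles.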
# Chain of Nucleoprotein (Lymphocytic choriomeningitis virus (strain Armstrong)) (P09992 whole entry, looked up): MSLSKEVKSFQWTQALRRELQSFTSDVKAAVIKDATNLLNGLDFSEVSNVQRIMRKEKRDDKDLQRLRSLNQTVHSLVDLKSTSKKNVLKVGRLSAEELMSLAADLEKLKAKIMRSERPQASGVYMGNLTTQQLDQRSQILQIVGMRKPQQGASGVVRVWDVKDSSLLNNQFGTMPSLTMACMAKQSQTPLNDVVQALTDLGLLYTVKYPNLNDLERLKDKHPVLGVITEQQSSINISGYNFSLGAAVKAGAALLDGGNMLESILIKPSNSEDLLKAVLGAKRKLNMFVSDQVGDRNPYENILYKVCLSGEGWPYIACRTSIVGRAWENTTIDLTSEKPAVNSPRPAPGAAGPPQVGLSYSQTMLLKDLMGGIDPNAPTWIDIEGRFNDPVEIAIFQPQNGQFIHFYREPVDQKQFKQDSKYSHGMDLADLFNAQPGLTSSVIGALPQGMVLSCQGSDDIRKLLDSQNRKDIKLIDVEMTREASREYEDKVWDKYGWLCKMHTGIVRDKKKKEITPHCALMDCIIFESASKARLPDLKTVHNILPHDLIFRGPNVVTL
Compound,Potency [1],Potency [2],Potency [3],Potency [4],Potency [5],"activity change, negative = inhibition [6]",Potency [6]
CC[C@H](C)n1cc(C)c2c(C(=O)NCc3c(C)cc(C)[nH]c3=O)cc(-c3ccc(N4CCNCC4)nc3)cc21,inactive,inactive,inactive,inactive,inactive,–,–
C[C@H](c1ccc(F)cc1CCCC(=O)O)N(c1cc(F)ccc1F)S(=O)(=O)c1ccc(Cl)cc1,inactive,inactive,inactive,inactive,inactive,–,–
Nc1nccc(-c2ccc3noc(-c4ccc(Cl)cc4)c3c2)n1,2.43 µM (active),7.69 µM (active),6.85 µM (active),4.85 µM (active),inactive,–,–
CC[C@@]1([C@@H]2O[C@@H]([C@H]3O[C@@](O)(CO)[C@H](C)C[C@H]3C)C[C@H]2C)CC[C@H]([C@]2(C)CC[C@]3(C[C@H](O)[C@@H](C)[C@@H]([C@@H](C)[C@@H](OC)[C@H](C)C(=O)O)O3)O2)O1,0.376 µM (active),3.35 µM (active),4.21 µM (active),1.06 µM (active),inactive,–,–
O=c1ncn2nc(Sc3ccc(F)cc3F)ccc2c1-c1c(Cl)cccc1Cl,inactive,inactive,inactive,inactive,inactive,–,–
CC(C)(C)OC(=O)CN(Cc1ccc(Cl)cc1)Cc1ccc([N+](=O)[O-])s1,inactive,inactive,inactive,inactive,inactive,–,–
CC[C@@H]([C@H](C)O)n1ncn(-c2ccc(N3CCN(c4ccc(OCC5CO[C@@](Cn6cncn6)(c6ccc(F)cc6F)C5)cc4)CC3)cc2)c1=O (stereo partly drawn),inactive,inactive,inactive,inactive,inactive,–,–
CC(C)c1cc(C(C)C)c(CC(=O)NS(=O)(=O)Oc2c(C(C)C)cccc2C(C)C)c(C(C)C)c1,inactive,inactive,inactive,inactive,inactive,–,–
CC1CCC(C(=O)N(c2cc(C#CC(C)(C)C)sc2C(=O)O)C2CCC(O)CC2)CC1 (stereo not drawn),inactive,inactive,inactive,inactive,inactive,–,–
COc1ccc(S(=O)(=O)Nc2cc(-c3c(O)ccc4ccccc34)c(O)c3ccccc23)cc1,inactive,inactive,inactive,inactive,inactive,–,–
COC(=O)C1C2CC3c4[nH]c5cc(OC)ccc5c4CCN3CC2CC(OC(=O)c2cc(OC)c(OC)c(OC)c2)C1OC (stereo not drawn),inactive,inactive,inactive,inactive,inactive,–,–
c1ccc2c(Oc3nc(Nc4ccc(N5CCOCC5)cc4)c4ncn(C5CCCCC5)c4n3)cccc2c1,inactive,inactive,inactive,inactive,inactive,-17.3%,–
Cc1ccc(S(=O)(=O)OCC(=O)Nc2ccc(C(=O)O)c(O)c2)cc1,inactive,inactive,inactive,inactive,inactive,2.59%,–
CCOC(=O)C1=C(O)C(=O)N(Cc2ccccc2)C1,inactive,inactive,inactive,inactive,inactive,–,inactive
C[Se]CCC(N)C(=O)O (stereo not drawn),inactive,inactive,inactive,inactive,inactive,-2.1% [at 114 µM],–
O=C(O)C1=CC(O)C(O)[C@H](O)C1 (stereo partly drawn),inactive,inactive,inactive,inactive,inactive,-8.99%,–
COc1nccc(-c2c(-c3ccc(F)cc3)ncn2C2CCNCC2)n1,inactive,inactive,inactive,inactive,inactive,–,inactive
c1cc(-c2sc(-c3ccncc3)c(-c3ccncc3)c2-c2ccncc2)ccn1,inactive,inactive,inactive,inactive,inactive,–,inactive
CC(Oc1ccc(O)cc1)(P(=O)(O)O)P(=O)(O)O,inactive,inactive,inactive,inactive,inactive,-6.64%,–
C#CCN(C)CC1=Cc2ccccc2Oc2ccccc21,inactive,inactive,inactive,inactive,inactive,1.65%,–
CC(NCCc1ccc(O)cc1)C(O)c1ccc(O)cc1 (stereo not drawn),inactive,inactive,inactive,inactive,inactive,-5.33%,–
C[C@H](CCC(=O)O)[C@H]1CCC2C3C[C@H](O)[C@@H]4C[C@H](O)CC[C@]4(C)C3CC[C@@]21C (stereo partly drawn),inactive,inactive,inactive,inactive,inactive,-10.6%,–
Cn1c(=O)c(-c2c(Cl)cccc2Cl)cc2cnc(Nc3cccc(C(=O)O)c3)nc21,inactive,inactive,inactive,inactive,inactive,–,inactive
O=C(O)CCCCC(CCSCc1ccccc1)SCc1ccccc1 (stereo not drawn),inactive,inactive,inactive,inactive,inactive,-0.966%,–
Cc1noc(-c2ccc(CSCCC(=O)O)cc2)c1NC(=O)OC(C)c1ccccc1Cl (stereo not drawn),inactive,inactive,inactive,inactive,inactive,-12.6%,–
Cc1coc2c1C(=O)C(=O)c1c-2ccc2c1CCCC2(C)C,inactive,inactive,inactive,inactive,inactive,-20%,–
Oc1cc2c(cc1O)C1c3ccc(O)c(O)c3OCC1(O)C2 (stereo not drawn),inactive,inactive,inactive,inactive,inactive,-5.64%,–
C=C1c2cccc(O)c2C(O)=C2C(=O)[C@@]3(O)C(O)=C(C(N)=O)C(=O)[C@@H](N(C)C)[C@@H]3[C@@H](O)[C@H]12,inactive,inactive,inactive,inactive,inactive,-17.4%,–
CN(C)c1ccc(-c2nc3ncc(Cl)c(N4CCN(CC(=O)Nc5nccs5)CC4)c3[nH]2)cc1,inactive,inactive,inactive,inactive,inactive,-16% [at 27.1 µM],–

# Source: PubChem BioAssay (NCATS)
